This passage reports growth results from PubChem BioAssay (NCI).

Where “and” joins values, the source holds several entries; their conditions need not be identical. Equal entries are not always repeated. The panel holds about 83,000 compounds, 20% with a hit somewhere; the sample as a whole holds those more often.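 Interpretation: 100, growth as untreated; towards 0, rising growth inhibition; 0, no net growth; 0 to -100, cell death. Compounds scoring below 10 were considered active.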 Calls of active or inactive are those of the source.

The test system of the assay is A549/ATCC NSCLC. The experiment in a line: NCI-60 one-dose screen, 48 h (100 = growth as untreated, 0 = no growth, -100 = all killed). Particulars: 10 µM unless noted. The method, then: Growth inhibition of the A549/ATCC human Non-Small Cell Lung tumor cell line is measured as a screen for anti-cancer activity. Cells are grown in 96 well plates and exposed to the test compound for 48 hours. Compounds are tested at a single concentration, which is 10^-5 M for most compounds. The reported endpoint is percent growth (GI% or GIPRCNT), where numbers from 0 - 100% represent growth inhibition, and numbers from -100% - 0 represent cell death. For example, a value of 40 represents 60% growth inhibition. A value of 0 means no net growth occurred over the course of the experiment. A value of -40 indicates 40% of cells at the beginning of the experiment died by the end of the experiment. A value of -100 means all cells are dead at the end of the experiment.
NCI-60 Human Tumor Cell Lines Screen was performed using the standard one-dose NCI protocol, which is described in more detail at https://dtp.cancer.gov/discovery_development/nci-60/default.htm.
Compounds with GIPRCNT values below 10 were considered active. Activity score was based on GIPRCNT using the following formula: […]
Score is 0 for GIPRCNT values of 100 or above, 50 for GIPRCNT values of 0, and 100 for GIPRCNT values of -100.
With `O=CN1CCCCC1`, the growth is 122% (inactive).

Regarding `OCCN1CCCCCCC1`, the growth is 99% (inactive).

For `CCN(CCNS(C)(=O)=O)c1ccc(N)c(C)c1`, the growth was 109% (inactive).

For `NC1CCC(C(=O)O)CC1` (stereo not given), the growth is 107% (inactive) and 108% (inactive).

On to `CC(=O)NCC(=O)c1ccc([N+](=O)[O-])cc1`, for which the growth is 101% (inactive).

Regarding `O=C(O)/C=C\C(=O)Nc1cccc2ccccc12`, the growth was 99.9% (inactive) and 105% (inactive).

`O=C1OC(C(O)C(O)CO)C(O)=C1O` (stereo not given): the growth is 104% (inactive) and 74.9% (inactive).

As for `CN(C)c1ccc(/C=C\C(=O)c2ccccc2)cc1`, the growth is 67% (inactive) and 79.8% (inactive) and 82.4% (inactive).

Consider `CC(=O)OC(C)C(=O)NCC(C)O` (stereo not given), for which the growth was 108% (inactive).

As to `O=C(CO)C(O)C(O)C(O)C(O)CO` (stereo not given), the growth is 97.5% (inactive) and 96.1% (inactive).

Turning to `N#CC(C#N)N=Nc1ccc(Cl)cc1`, the growth is 105% (inactive).

On to `c1ccc(-c2nc3ccccc3s2)cc1`, for which the growth is 105% (inactive).

On to `Cc1ccc(=O)[nH]n1`, for which the growth was 102% (inactive) and 91.4% (inactive).

For `CC1CCC2(OC1)OC1CC3C4CC=C5CC(O)CCC5(C)C4CCC3(C)C1C2C` (stereo not given), the growth is 27.3% (inactive).

In the case of `Cn1cnc([N+](=O)[O-])c1Sc1ncn[nH]1`, the growth was 99.4% (inactive).

For the compound `O=c1n(CC2CO2)c(=O)n(CC2CO2)c(=O)n1CC1CO1` (stereo not given), the growth is 44.3% (inactive).

In the case of `CCCCCCCCCCCCCCCCC(C(=O)O)C(O)(CC(=O)O)C(=O)O` (stereo not given), the growth was 106% (inactive) and 12.6% (inactive).

Consider `CC(=O)OCC1OC(OC(C)=O)C(OC(C)=O)C(OC(C)=O)C1OC(C)=O` (stereo not given), for which the growth is 103% (inactive) and 96.6% (inactive).

Consider `Cc1cc2ccccc2cn1`, for which the growth was 101% (inactive) and 118% (inactive).

For the compound `NC(=O)NCCCC(N)C(=O)O` (stereo not given), the growth was 104% (inactive).

`CCCCNc1ccc(Nc2ccccc2)cc1`: the growth was 70.1% (inactive).

Take `CC(C)NCC(O)c1ccc(O)c(O)c1` (stereo not given): the growth is 106% (inactive) and 119% (inactive) and 103% (inactive).

As to `CC1=C/C(O)CC(=O)Cc2nc(co2)C(=O)N2CCC=C2C(=O)OC(C(C)C)C(C)/C=C\C(=O)NC/C=C\1` (stereo not given), the growth is 83% (inactive).

On to `OCC1OC(O)C(O)C(O)C1O` (stereo not given), for which the growth was 108% (inactive).

On to `CC1CCC2(C(=O)O)CCC3(C)C(=CCC4C5(C)CCC(O)C(C)(C)C5CCC43C)C2C1C` (stereo not given), for which the growth was 24% (inactive) and 75.4% (inactive).

On to `O=[N+]([O-])c1cccc(SSc2cccc([N+](=O)[O-])c2)c1`, for which the growth was 100% (inactive).

Take `COc1ccc(N/C=C/C2=[N+](C)c3ccccc3C2(C)C)c(OC)c1`: the growth is 92.9% (inactive).

As to `O=C1C=C(Nc2ccccc2)c2ccccc2C1=O`, the growth was 6.95% (active) and 93.7% (inactive).

In the case of `Nc1ncnc2c1ncn2C1OC(COP(=O)(O)O)C(O)C1O` (stereo not given), the growth was 114% (inactive).

`COc1ccc2cc1Oc1ccc(cc1)C[C@H]1c3cc(c(OC)cc3CCN1C)Oc1c(OC)c(OC)cc3c1[C@H](C2)N(C)CC3`: the growth was 39.6% (inactive).

Regarding `Oc1ccc(Cc2ccccc2Cl)c(O)c1`, the growth was 98.8% (inactive).

As to `O=C(Cc1ccccc1)c1ccc(O)c(Cl)c1`, the growth was 96.4% (inactive).

For `COc1ccc(C(=O)CC(c2ccccc2)C(C#N)c2ccccc2)cc1` (stereo not given), the growth is 74.2% (inactive).

As for `CC(C)(O)C(=O)O`, the growth is 102% (inactive).

Regarding `CCc1cc(C)cc(O)c1`, the growth was 108% (inactive).

In the case of `O=C1OC(c2ccccc2)=N/C1=C\c1ccccc1`, the growth is 95.6% (inactive).

Regarding `CC1(C)COC(=S)N1`, the growth was 104% (inactive).

`CC1CCC(C(C)C)C(NNC(N)=O)C1` (stereo not given): the growth was 89.7% (inactive).

On to `Cc1cc(-c2ccc(N=Nc3ccc4c(S(=O)(=O)O)cc(S(=O)(=O)O)c(N)c4c3O)c(C)c2)ccc1N=Nc1ccc2c(S(=O)(=O)O)cc(S(=O)(=O)O)c(N)c2c1O`, for which the growth is 92.7% (inactive).

For the compound `Brc1ccc(SSc2ccc(Br)cc2)cc1`, the growth was 66.7% (inactive).
